Measurements reported in PubChem BioAssay (NCATS).
Inconclusive results are not listed. A call without a number means that no potency is given here. Activity calls are given as the source filed them. The call rests on the fitted dose curve; in most records, active means well fitted inhibition curve with a large enough effect; inconclusive means small, poorly fitted or top-dose-only effect; inactive means flat fitted curve, though single readings scatter.

The molecules below were run against Calcium and integrin-binding protein 1 (Homo sapiens) (UniProt Q99828) (assay: Primary qHTS for Identification of Calcium Integrin Binding Protein 1 (CIB1) Competitor (AID 1508620;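 further: GST tagged CIB1 binding a fluorescein labelled alphaIIb integrin peptide tracer; top concentration of the series differs between compounds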)). Conditions: CIB1-GST / FITC-alphaIIb peptide fluorescence polarization; series mostly up to 114 µM.
Summary of the method: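 CIB1-GST (1 uM final) and compound incubated 15 min at room temperature before adding FITC-alphaIIb peptide tracer (100 nM final). Competition for binding read by fluorescence polarization (ex 480, em 540) after another 15 min at room temperature.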

Calcium and integrin-binding protein 1 (Homo sapiens), sequence (Q99828 whole entry, looked up): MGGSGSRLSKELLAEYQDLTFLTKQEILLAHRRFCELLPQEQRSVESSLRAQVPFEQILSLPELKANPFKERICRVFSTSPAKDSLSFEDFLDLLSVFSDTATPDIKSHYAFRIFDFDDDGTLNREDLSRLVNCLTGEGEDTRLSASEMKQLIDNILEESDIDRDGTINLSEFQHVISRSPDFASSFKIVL

Q: For `O=C1c2ccccc2NC(c2ccc(Br)o2)N1O` (stereo not given), which Potency is on record?
A: The Potency was “inactive”.

Q: For `Cc1ccnc(CC(=S)N2CCN(c3cccc(C(F)(F)F)c3)CC2)c1`, which Potency is on record?
A: The Potency was “inactive”.

Q: With `COC(=O)c1ccccc1NC(=O)c1ccccc1OC(F)F` as the molecule, how does the Potency read?
A: The Potency was “inactive”.

Q: `O=C(Cc1ccc(Cl)c(Cl)c1)Nc1ccc(S(=O)(=O)NCc2ccco2)cc1` was tested. Which Potency did it give?
A: Its Potency is “inactive”.

Q: How did the Potency turn out when `CC(C)(C)OC(=O)NCC(=O)NNC(=O)c1cc2ccccc2[nH]1` was run?
A: Its Potency is “inactive”.

Q: For `O=C(OCC#CCSc1nnc(-c2ccco2)o1)c1ccc(F)cc1`, which Potency is on record?
A: Its Potency is “inactive”.

Q: Which Potency does the source give for `Clc1ccccc1-c1nc(NCc2ccc(-c3cccnc3)cc2)c2ccccc2n1` here?
A: The Potency was “inactive”.

Q: Which Potency does the source give for `CN(C)CCCNc1ccc(NC(=O)c2cccs2)cn1` here?
A: Its Potency is “inactive”.

Q: Which Potency does the source give for `O=S(=O)(NCCNS(=O)(=O)c1c(F)cccc1F)c1ccc2c(c1)OCCO2` here?
A: The Potency was “inactive”.

Q: `O=C1CCCC2=C1C1(CCCC1)N=C(Nc1nc3ccccc3n1Cc1ccccc1)N2` was tested. Which Potency did it give?
A: The Potency was “inactive”.

Q: Which Potency does the source give for `CCCN(C)c1ncnc2ccc(-c3ccc4c(c3)OCO4)cc12` here?
A: Its Potency is “inactive”.

Q: For `CCCCN(C)C(=O)Cn1nc(-c2cncnc2)ccc1=O`, which Potency is on record?
A: The Potency was “inactive”.

Q: Which Potency does the source give for `O=C(Cc1ccc2ccccc2c1)Nc1nnc(-c2ccncc2)s1` here?
A: The Potency was “inactive”.

Q: `c1nc(NCC2CCCCO2)c2cc(-c3ccc4c(c3)OCO4)ccc2n1` (stereo not given) was tested. Which Potency did it give?
A: Its Potency is “inactive”.

Q: For `Cc1cc(C=CC#N)cc(C)c1Nc1nc(Nc2ccc3c(c2)OCO3)c2[nH]cnc2n1`, which Potency is on record?
A: Its Potency is “inactive”.

Q: Which Potency does the source give for `Cc1cc(N[S+](=O)([O-])c2cc3c(cc2Cl)CCC(=O)N3)ccc1Br` here?
A: Its Potency is “inactive”.

Q: How did the Potency turn out when `N#Cc1nc(Nc2cc(F)cc(F)c2)nc(NC2CCCC2)n1` was run?
A: Its Potency is “inactive”.

Q: `CNC(=O)C1=C(C)NC(Nc2nc3ccccc3o2)=NC1c1[nH]ncc1Cl` (stereo not given) was tested. Which Potency did it give?
A: The Potency was “inactive”.

Q: Which Potency does the source give for `N#Cc1ccc(Nc2ncc(-c3cccc4ccccc34)o2)cc1` here?
A: Its Potency is “inactive”.

Q: With `Fc1cc(Nc2nc(-c3ccncc3)nc3ccccc23)ccc1-c1ccc2[nH]ncc2c1` as the molecule, how does the Potency read?
A: The Potency was “inactive”.

Q: With `COc1cccc(C2c3c(ncn(-c4ccccc4Br)c3=N)Oc3ccc4ccccc4c32)c1` (stereo not given) as the molecule, how does the Potency read?
A: The Potency was “inactive”.

Q: With `O=C1NC2=C(C(=O)CCC2)C(c2ccccc2Cl)N1` (stereo not given) as the molecule, how does the Potency read?
A: The Potency was “inactive”.

Q: For `CN(c1cccc2cccnc12)S(=O)(=O)c1ccccc1`, which Potency is on record?
A: Its Potency is “inactive”.

Q: For `Nc1cccc(-c2ccc(NC(=O)c3cccs3)cn2)c1`, which Potency is on record?
A: Its Potency is “inactive”.

Q: For `Cc1csc(CNc2ncnc3ccc(-c4cccc(Cl)c4)cc23)c1`, which Potency is on record?
A: Its Potency is “inactive”.

Q: With `CCOc1ccccc1-c1nnc2n1N=C(c1c(OC)cccc1OC)CS2` as the molecule, how does the Potency read?
A: Its Potency is “inactive”.

Q: For `COc1ccc(C2Nc3ccccc3C(=O)N2Cc2cccc3ccccc23)cc1COc1ccc(NC(C)=O)cc1` (stereo not given), which Potency is on record?
A: Its Potency is “inactive”.

Q: With `O=C1CCCC2=C1C(c1[nH]ncc1Cl)N=C(Nc1ccn[nH]1)N2` (stereo not given) as the molecule, how does the Potency read?
A: The Potency was “inactive”.

Q: For `O=S(=O)(c1ccc2c(c1)OCCO2)N1CCN(S(=O)(=O)c2ccc(Br)cc2F)CC1`, which Potency is on record?
A: Its Potency is “inactive”.

Q: `O=S(=O)(Nc1ccccc1)c1ccc(NCc2cccc(Cl)c2O)cc1` was tested. Which Potency did it give?
A: Its Potency is “inactive”.

Q: With `Cc1cc(C)nc(NC(=S)N2CCN(c3cnc4nccn4c3)CC2)c1` as the molecule, how does the Potency read?
A: Its Potency is “inactive”.

Q: How did the Potency turn out when `COc1cncc(NC(=O)c2cccs2)c1` was run?
A: The Potency was “inactive”.

Q: Which Potency does the source give for `O=C1CCCC2=C1C(c1ccc(F)cc1)N=C(Nc1nc3ccccc3o1)N2` (stereo not given) here?
A: Its Potency is “inactive”.

Q: For `O=C1CCCC2=C1C(c1[nH]ncc1Cl)N=C(Nc1nccs1)N2` (stereo not given), which Potency is on record?
A: The Potency was “inactive”.

Q: With `Cn1cc(P(=O)(c2ccccc2)c2ccccc2)c2ccccc21` as the molecule, how does the Potency read?
A: Its Potency is “inactive”.

Q: For `CC1(C)CC(=O)C2=C(C1)NC(Nc1nc3ccccc3o1)=NC21CCCC1`, which Potency is on record?
A: The Potency was “inactive”.

Q: `Cc1ccc(N[S+](=O)([O-])c2cc3c(cc2CCc2ccccc2)NC(=O)CO3)cc1C` was tested. Which Potency did it give?
A: Its Potency is “inactive”.

Q: `CN(C)c1ccc(C2N=C(Nc3nc4ccccc4o3)NC3=C2C(=O)CCC3)cc1` (stereo not given) was tested. Which Potency did it give?
A: Its Potency is “inactive”.

Q: How did the Potency turn out when `N#Cc1ccc(-c2ccc(C3Nc4ccccc4C(=O)N3O)o2)cc1` (stereo not given) was run?
A: The Potency was “inactive”.

Q: With `COc1cccc(C2=Nn3c(nnc3-c3cccc(OC)c3OC)SC2)c1` as the molecule, how does the Potency read?
A: The Potency was “inactive”.
